The values that follow come from PubChem BioAssay.

Experiment [1] is described as follows: rapamycin-like changes in RPL19A-GFP expression – cell-based, S. cerevisiae, multiplex flow cytometry, primary screen (AID 1862; in the data active = percent of DMSO control GFP below about 86%;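 note: lower values mimic rapamycin by blocking the RPL19A rise seen in DMSO cells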). The conditions noted are these: S. cerevisiae RPL19A-GFP strain, flow cytometry fluorescence, 3 h; at 10 µM; stronger effect = lower value. In general terms: In flow cytometry, cells or beads pass a laser one at a time.
The nature of experiment [2]: TOR pathway GLN3 branch reporter MEP2-GFP changes – S. cerevisiae, multiplex flow cytometry, primary screen (AID 1867;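 active = GFP response, as percent of the DMSO control, above the screen-wide mean plus 3 SD, about 139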;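 note: median GFP channel fluorescence of barcode-gated MEP2-GFP cells measured by flow cytometry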). The conditions noted are these: S. cerevisiae MEP2-GFP strain, 3 h, at 10 µM, stronger effect = higher value, 100% means same as DMSO wells.
The nature of experiment [3]: TOR pathway RTG branch CIT2 reporter changes – S. cerevisiae, GFP fusion, multiplex flow cytometry, primary screen (AID 1870;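 active = percent response above a set limit, the screen-wide mean plus 3 SD, cut at about 130% in these data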;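 note: barcoded CIT2-GFP strain pooled with four other GFP strains with rapamycin as positive control; median GFP fluorescence per well over plate mean of DMSO wells so 100% = DMSO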). The conditions noted are these: S. cerevisiae CIT2-GFP expression, 3 h, at 10 µM, stronger effect = higher value.
Experiment [4] in a line: TOR pathway LAP4-GFP level changes – S. cerevisiae, multiplex flow cytometry, primary screen (AID 1873;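 active = GFP signal, as percent of the solvent control, above the screen mean plus 3 SD, about 149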). As to conditions: S. cerevisiae LAP4-GFP expression, 3 h, at 10 µM, stronger effect = higher value.
Experiment [5] is described as follows: yeast AGP1-GFP level changes, GLN3 branch – cell-based, multiplex flow cytometry, S. cerevisiae, primary screen (AID 1887;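 active = GFP signal above the screen-wide mean plus 3 SD, that is over about 124.5% of the solvent control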;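 note: AGP1-GFP fusion strain of S. cerevisiae within a five-strain barcoded multiplex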). The conditions noted are these: 3 h, at 10 µM, stronger effect = higher value.
A short description of experiment [6]: reduced mouse 2C T cell binding to pMHC/ICAM-1 vesicles – MLPCN validation set, flow cytometry, LFA-1/ICAM-1 modulator project, pilot screen (AID 2523;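 active = response below a set limit, under 55% cells CD8-positive and vesicle-bound, and CD8 cells' 90th-percentile brightness under 279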;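 for vesicle binding response: mean PE anti-B7-1 fluorescence of CD8+ cells relative to row control; 100% = QL9-loaded vesicles with DMSO vehicle in the same plate row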). As to conditions: 2C mouse CD8+ T cells, at 7 µM, stronger effect = lower value; double positive events: measured here: CD8+/vesicle+ event percentage.
For experiment [7], the target named is Integrin beta-1 (Homo sapiens) + Integrin alpha-4 (Homo sapiens) (UniProt P13612+P05556). Kind of experiment: alpha4beta1 integrin LIBS antibody binding reduction – U937 cells, HUTS-21 mAb, flow cytometry, validation set, VLA-4 allosteric modulator project, pilot screen (AID 2674;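 active = inhibition above 50%, about 3 SD of the validation set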;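 note: antibody binding induced by the VLA-4 ligand LDV present at three times its Kd; 0% = LDV ligand with antibody and no compound and 100% = antibody without LDV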). As to conditions: HUTS-21 LIBS mAb binding, at 6.7 µM, stronger effect = higher value, binding induced by LDV ligand.

A short description of experiment [8]: calorie-restriction mimetic ROS inhibitors, yeast – validation compound set, pilot screen (AID 2706;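 active = superoxide response below 65% of plate, a cut near 3 SD across the whole screen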;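 note: yeast exposed to compound for one week at 30 degrees C before staining; 100% = mean of all compound wells on the same plate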). The conditions noted are these: S. cerevisiae aging, superoxide DHE fluorescence; at 10 µM; stronger effect = lower value.
Experiment [9] deals with Beta-adrenergic receptor kinase 1 (Homo sapiens) (UniProt P25098). Kind of experiment: GRK2 binders displacing RNA aptamer, biochemical, validation, human GRK2, bead flow cytometry (AID 488806;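 active = aptamer binding inhibition above 30%, about 3 SD of noise from non-fluorescent compounds; inactive = inhibition at or below 30%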). The conditions noted are these: bead-bound GRK2, FAM-aptamer displacement, at 10 µM, stronger effect = higher value.
Experiment [10] concerns the target Beta-2 adrenergic receptor (Homo sapiens) (UniProt P07550). Kind of experiment: agonist-induced loss of surface beta2AR – cell-based, FAP fluorogen, flow cytometry, validation set, pilot screen (AID 504459;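 active = percent response above 42, roughly 3 SD of non-fluorescent test compounds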;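 note: agonist-driven loss of surface beta2AR via internalization measured by FAP dye flow cytometry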). As to conditions: Am2.2-beta2AR cells, at 10 µM, stronger effect = higher value.
The target of experiment [11] is AP-2 complex subunit beta (Homo sapiens) (UniProt P63010). Kind of experiment: beta-arrestin/AP2 interaction blockers – biochemical, validation set, GST-AP2 beads, flow cytometry, pilot screen (AID 504541;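 active = inhibition above 54%, about 3 SD of non-fluorescent compounds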;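 note: AP2 carries R879A mutation and is captured from E. coli lysate; bead-bound FITC arrestin peptide fluorescence measuring arrestin peptide binding to AP2; 0% = DMSO wells and 100% = excess unlabeled arrestin peptide control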). The conditions noted are these: FITC arrestin peptide, at 10 µM, stronger effect = higher value, AP2 beta2 appendage fragment, R879A mutant.
Experiment [12] is described as follows: cytosolic pH regulators acting via V-ATPase – S. cerevisiae, pHLuorin, HTS validation (AID 504600; in the data active = response above about 15%;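 note: plate controls were DMSO for no effect and reference compound for full effect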). As to conditions: V-ATPase proton transport, at 10 µM, stronger effect = higher value.
In experiment [13] the test system is anti-desmoglein-3 scFv antibody binding to human DSG3. Kind of experiment: blockers of pathogenic pemphigus antibody–desmoglein-3 binding – biochemical, validation compound set, bead-based, flow cytometry, pilot screen (AID 588368;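 active = binding below the plate cutoff, the plate median minus 3 SD, with a reading above zero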;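 note: signal is the median channel fluorescence of bead-bound GFP antibody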). As to conditions: Protein G beads, DSG3-Fc, scFv-GFP binding, at 10 µM, stronger effect = lower value.
The nature of experiment [14]: Nile Red efflux blockade in pump-expressing yeast – validation compound set, multiplex, phenotypic, pilot screen (AID 588506;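 active = efflux inhibition above 0.42, the validation set average plus 4 SD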;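 note: Nile Red retained in cells so higher fluorescence means more efflux inhibition; 0 = negative control wells and 1 = enniatin B 25 µM full block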). The conditions noted are these: S. cerevisiae pump-expressing triplex, Nile Red efflux flow cytometry; at 10 µM; stronger effect = higher value; the pumps come from Candida albicans.
Experiment [15] addresses ATP-binding cassette sub-family B member 6 (Homo sapiens) (UniProt Q9NP58). As to the kind of experiment: blockers of ABCB6-driven porphyrin uptake – K562-ABCB6 cells, flow cytometry, validation set, pilot screen (AID 588550).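 Note: 0% = DMSO wells and 100% = benzethonium chloride 70 µM positive control.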 As to conditions: K562-ABCB6 porphyrin accumulation, 1 h, at 10 µM, stronger effect = higher value.
Experiment [16] in a line: AML differentiation inducers, ER-HoxA9 marrow cells – cell-based, GFP/MAC1 double positive, flow cytometry, validation set, primary screen (AID 588685;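 active = differentiation response of at least 50%, scaled between solvent and reference control, from cells with both markers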;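 note: compound exposure lasts four days before antibody staining and flow analysis; 0% = DMSO wells and 100% = 5 µM fulvestrant positive control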). The conditions noted are these: stronger effect = higher value, normalized: vehicle 0, fulvestrant 100.

Molecules are shown by their SMILES. Records with an inconclusive call do not appear. The source made the active and inactive calls.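 Rule for the calls, unless noted: active = inhibition above the screen-wide mean plus 3 SD, about 51%; inactive = the rest.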

The inhibition is the change of the read-out against control, counted positive when it falls.

Chain of AP-2 complex subunit beta (Homo sapiens) (P63010 whole entry, looked up, the tested form may be a part, one chain of several): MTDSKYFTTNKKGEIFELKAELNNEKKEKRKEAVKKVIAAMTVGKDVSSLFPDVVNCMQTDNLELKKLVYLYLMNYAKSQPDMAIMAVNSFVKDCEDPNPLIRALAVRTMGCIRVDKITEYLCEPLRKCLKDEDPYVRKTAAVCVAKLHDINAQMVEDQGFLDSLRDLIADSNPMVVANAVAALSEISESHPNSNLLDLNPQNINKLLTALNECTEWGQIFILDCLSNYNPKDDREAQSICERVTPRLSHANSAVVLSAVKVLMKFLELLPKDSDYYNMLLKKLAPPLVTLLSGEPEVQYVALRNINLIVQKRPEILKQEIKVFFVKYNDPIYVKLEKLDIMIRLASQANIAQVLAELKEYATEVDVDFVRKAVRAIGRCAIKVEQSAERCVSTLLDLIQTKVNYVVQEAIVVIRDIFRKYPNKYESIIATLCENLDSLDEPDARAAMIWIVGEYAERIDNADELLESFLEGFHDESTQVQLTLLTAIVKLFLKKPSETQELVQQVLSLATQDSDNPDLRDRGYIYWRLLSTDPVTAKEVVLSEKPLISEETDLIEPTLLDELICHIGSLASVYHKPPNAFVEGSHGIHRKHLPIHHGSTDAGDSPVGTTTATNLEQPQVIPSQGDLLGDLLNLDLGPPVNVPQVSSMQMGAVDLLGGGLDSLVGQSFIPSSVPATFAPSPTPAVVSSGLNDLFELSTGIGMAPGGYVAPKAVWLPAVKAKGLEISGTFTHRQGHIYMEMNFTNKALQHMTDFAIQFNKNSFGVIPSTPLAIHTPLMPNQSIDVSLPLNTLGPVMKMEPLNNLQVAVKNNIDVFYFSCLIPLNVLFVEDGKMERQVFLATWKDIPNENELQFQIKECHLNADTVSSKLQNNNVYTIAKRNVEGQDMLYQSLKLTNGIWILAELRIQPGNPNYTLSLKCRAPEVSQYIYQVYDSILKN
Chain of Integrin beta-1 (Homo sapiens) + Integrin alpha-4 (Homo sapiens) (P05556 whole entry, looked up): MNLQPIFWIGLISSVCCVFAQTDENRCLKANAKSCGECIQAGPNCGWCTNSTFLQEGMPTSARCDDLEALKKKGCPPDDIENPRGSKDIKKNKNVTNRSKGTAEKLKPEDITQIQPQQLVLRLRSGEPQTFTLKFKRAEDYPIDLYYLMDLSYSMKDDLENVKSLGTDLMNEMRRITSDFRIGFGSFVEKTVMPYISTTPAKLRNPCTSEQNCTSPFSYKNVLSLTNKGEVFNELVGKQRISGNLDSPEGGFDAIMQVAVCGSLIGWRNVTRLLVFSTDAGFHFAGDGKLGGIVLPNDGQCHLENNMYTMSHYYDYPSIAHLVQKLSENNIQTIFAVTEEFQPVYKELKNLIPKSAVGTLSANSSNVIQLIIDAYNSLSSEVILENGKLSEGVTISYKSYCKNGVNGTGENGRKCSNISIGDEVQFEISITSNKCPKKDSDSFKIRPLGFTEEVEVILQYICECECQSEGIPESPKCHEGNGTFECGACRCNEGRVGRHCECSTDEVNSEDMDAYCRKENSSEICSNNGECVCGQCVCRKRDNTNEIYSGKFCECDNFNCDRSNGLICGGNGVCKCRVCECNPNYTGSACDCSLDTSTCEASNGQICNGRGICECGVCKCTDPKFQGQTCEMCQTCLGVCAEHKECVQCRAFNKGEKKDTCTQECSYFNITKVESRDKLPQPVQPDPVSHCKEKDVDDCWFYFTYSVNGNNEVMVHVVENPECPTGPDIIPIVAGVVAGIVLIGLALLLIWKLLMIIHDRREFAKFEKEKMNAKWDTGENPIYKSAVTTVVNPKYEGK
Chain of Integrin beta-1 (Homo sapiens) + Integrin alpha-4 (Homo sapiens) (P13612 whole entry, looked up): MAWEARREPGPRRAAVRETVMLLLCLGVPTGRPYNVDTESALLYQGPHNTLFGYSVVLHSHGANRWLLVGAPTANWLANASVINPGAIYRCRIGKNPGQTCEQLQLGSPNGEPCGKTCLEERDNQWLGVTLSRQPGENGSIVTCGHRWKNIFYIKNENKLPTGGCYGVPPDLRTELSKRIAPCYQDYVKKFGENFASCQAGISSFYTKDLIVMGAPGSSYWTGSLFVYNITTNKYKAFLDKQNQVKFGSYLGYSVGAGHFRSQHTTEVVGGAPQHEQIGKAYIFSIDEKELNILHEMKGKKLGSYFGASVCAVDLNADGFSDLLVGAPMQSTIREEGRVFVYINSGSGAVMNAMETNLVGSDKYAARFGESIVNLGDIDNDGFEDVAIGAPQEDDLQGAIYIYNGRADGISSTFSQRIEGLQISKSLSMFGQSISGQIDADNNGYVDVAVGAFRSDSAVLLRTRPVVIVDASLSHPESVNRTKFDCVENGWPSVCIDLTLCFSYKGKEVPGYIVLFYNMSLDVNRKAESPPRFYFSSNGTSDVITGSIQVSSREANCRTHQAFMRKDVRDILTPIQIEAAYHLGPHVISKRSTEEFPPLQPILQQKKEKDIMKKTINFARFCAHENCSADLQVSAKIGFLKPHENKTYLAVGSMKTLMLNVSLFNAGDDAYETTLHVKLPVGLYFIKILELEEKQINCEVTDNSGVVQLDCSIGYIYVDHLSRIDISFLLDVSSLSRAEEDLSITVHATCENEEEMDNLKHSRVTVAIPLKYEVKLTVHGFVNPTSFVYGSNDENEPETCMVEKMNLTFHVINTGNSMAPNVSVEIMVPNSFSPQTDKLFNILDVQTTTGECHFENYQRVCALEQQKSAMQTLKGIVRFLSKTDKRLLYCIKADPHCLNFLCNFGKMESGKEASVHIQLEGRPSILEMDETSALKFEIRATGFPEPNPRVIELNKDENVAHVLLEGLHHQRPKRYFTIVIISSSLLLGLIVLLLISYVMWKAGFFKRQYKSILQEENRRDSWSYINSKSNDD
Chain of Beta-adrenergic receptor kinase 1 (Homo sapiens) (P25098 whole entry, looked up): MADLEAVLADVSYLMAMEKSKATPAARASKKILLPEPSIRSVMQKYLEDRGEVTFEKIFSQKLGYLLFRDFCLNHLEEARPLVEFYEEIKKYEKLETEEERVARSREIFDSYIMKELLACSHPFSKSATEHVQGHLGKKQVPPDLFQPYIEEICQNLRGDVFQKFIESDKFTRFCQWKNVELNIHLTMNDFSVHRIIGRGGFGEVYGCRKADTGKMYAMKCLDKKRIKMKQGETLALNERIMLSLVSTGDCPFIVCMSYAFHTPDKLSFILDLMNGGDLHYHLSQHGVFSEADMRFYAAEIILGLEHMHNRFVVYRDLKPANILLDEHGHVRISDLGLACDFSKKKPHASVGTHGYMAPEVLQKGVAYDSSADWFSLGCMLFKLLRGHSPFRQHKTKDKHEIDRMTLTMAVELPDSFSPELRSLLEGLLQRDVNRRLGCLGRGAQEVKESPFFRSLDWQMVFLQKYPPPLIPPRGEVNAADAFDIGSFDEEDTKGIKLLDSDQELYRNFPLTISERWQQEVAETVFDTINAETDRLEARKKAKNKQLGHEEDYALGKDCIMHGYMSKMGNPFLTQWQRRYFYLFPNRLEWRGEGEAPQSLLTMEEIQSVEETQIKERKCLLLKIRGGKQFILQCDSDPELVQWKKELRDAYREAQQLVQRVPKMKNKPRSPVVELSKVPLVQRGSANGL
Chain of Beta-2 adrenergic receptor (Homo sapiens) (P07550 whole entry, looked up): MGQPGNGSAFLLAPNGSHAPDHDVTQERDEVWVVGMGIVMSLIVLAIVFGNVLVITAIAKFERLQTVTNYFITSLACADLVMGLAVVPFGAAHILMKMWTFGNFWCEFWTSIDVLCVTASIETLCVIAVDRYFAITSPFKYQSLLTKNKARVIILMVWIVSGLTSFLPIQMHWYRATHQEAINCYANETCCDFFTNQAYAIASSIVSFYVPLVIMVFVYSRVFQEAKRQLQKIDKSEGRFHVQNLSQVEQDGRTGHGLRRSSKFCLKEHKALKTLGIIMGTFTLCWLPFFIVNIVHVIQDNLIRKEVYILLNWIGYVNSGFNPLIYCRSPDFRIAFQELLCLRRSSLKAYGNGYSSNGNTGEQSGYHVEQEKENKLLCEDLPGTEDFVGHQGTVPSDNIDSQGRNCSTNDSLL
Chain of ATP-binding cassette sub-family B member 6 (Homo sapiens) (Q9NP58 whole entry, looked up): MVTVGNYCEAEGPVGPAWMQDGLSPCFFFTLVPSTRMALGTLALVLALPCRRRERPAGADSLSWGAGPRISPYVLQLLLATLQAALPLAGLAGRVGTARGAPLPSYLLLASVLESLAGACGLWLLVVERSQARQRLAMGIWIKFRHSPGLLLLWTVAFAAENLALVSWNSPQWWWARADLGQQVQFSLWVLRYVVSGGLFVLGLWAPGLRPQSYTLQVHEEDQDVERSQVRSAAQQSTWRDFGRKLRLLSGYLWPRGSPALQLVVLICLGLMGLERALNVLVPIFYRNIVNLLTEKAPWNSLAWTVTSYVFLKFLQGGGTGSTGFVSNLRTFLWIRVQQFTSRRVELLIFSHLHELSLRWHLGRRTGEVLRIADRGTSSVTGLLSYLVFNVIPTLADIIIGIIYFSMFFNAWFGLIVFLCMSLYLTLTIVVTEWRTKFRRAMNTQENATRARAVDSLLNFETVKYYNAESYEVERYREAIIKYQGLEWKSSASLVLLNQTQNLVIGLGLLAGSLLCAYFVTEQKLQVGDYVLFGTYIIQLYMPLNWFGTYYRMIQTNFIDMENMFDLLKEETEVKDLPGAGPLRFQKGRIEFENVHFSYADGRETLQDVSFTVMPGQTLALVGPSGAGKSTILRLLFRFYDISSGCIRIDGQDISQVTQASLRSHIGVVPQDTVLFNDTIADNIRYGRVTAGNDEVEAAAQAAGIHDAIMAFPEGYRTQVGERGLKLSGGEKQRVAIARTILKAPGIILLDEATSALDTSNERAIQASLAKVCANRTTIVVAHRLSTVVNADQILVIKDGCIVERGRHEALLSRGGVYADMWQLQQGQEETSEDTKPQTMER

With `O=C(Nc1ccc(C(=O)NC2CCCCC2)cc1)c1cccnc1`, the percent of DMSO control GFP in [1] is 99.5% (inactive). Also, the figures for the GFP response vs DMSO in experiment [2] and in experiment [4] were 101% (inactive) and 119% (inactive), respectively. Besides, the percent response of DMSO control in experiment [3] was 107% (inactive). For the same compound, the GFP response, % of DMSO in experiment [5] is 105% (inactive). In experiment [6], this compound yielded a double positive events of 57.6%. The vesicle binding response in experiment [6] is 232% (inactive). For the same compound, the inhibition was -0.43% (inactive) in [7], -15.9% (inactive) in experiment [11] and 13% (inactive) in experiment [15]. Further, the superoxide response (% of plate) in [8] was 113% (inactive). Also, the aptamer binding inhibition in experiment [9] is 1% (inactive). Besides, the response in [10] is -3.04% (inactive); in experiment [12], 1.36% (inactive). In experiment [13], the binding (% of control) is 95.1% (inactive). In experiment [14], the efflux inhibition (fraction of control) is -0.17 (inactive). The differentiation response in experiment [16] is -4% (inactive).
Turning to `COc1ccc2cc([C@H](C)C(=O)O)ccc2c1`, in experiment [1], the percent of DMSO control GFP is 103% (inactive). The results for the GFP response vs DMSO in [2] and in [4] were 93% (inactive) and 77.7% (inactive), respectively. Also, in experiment [3], the percent response of DMSO control was 99.6% (inactive). In addition, the GFP response, % of DMSO in experiment [5] was 91.7% (inactive). This compound showed a double positive events in experiment [6] of 70.5%. Besides, the vesicle binding response in experiment [6] was 222% (inactive). Besides, the inhibition in [7] is 2.3% (inactive); in [11] it was -13.8% (inactive); in [15] it was 6% (inactive). For the same compound, the superoxide response (% of plate) in [8] was 91% (inactive). Also, the aptamer binding inhibition in experiment [9] was 5% (inactive). The response in experiment [10] was 15.2% (inactive); in experiment [12] it was -6.97% (inactive). For the same compound, in experiment [13], the binding (% of control) was 99.3% (inactive). Besides, in experiment [14], the efflux inhibition (fraction of control) was 0.08 (inactive). The differentiation response in experiment [16] was -12% (inactive).
As for `Cn1cc(CN2CCN(CCO)CC2)c(-c2ccc(Oc3ccccc3)cc2)n1`, the percent of DMSO control GFP in experiment [1] is 102% (inactive). Also, the GFP response vs DMSO in experiment [2] is 102% (inactive); in experiment [4], 114% (inactive). Moreover, in [3], the percent response of DMSO control is 96.7% (inactive). Further, the GFP response, % of DMSO in [5] was 100% (inactive). Also, in [6], the double positive events worked out at 61%. Further, in experiment [6], the vesicle binding response was 244% (inactive). Besides, the results for the inhibition in [7], in experiment [11] and in experiment [15] were 13.2% (inactive), -1.86% (inactive) and 6% (inactive), respectively. In addition, the superoxide response (% of plate) in experiment [8] is 82.1% (inactive). For the same compound, the aptamer binding inhibition in experiment [9] is 0% (inactive). For the same compound, the values for the response in experiment [10] and in [12] were 11.3% (inactive) and 3.7% (inactive), respectively. The binding (% of control) in [13] was 99.7% (inactive). For the same compound, the efflux inhibition (fraction of control) in [14] is -0.28 (inactive). Besides, the differentiation response in experiment [16] was 15.2% (inactive).
In the case of `Cc1ccc(OCc2nc(-c3cccnc3)no2)cc1C`, the percent of DMSO control GFP in [1] is 92% (inactive). The GFP response vs DMSO in [2] is 124% (inactive); in experiment [4] it was 75.4% (inactive). For the same compound, the percent response of DMSO control in experiment [3] is 99.2% (inactive). In experiment [5], the GFP response, % of DMSO is 88% (inactive). This compound gave a double positive events in [6] of 60.5%. Also, the vesicle binding response in [6] was 221% (inactive). Further, the results for the inhibition in [7], in experiment [11] and in experiment [15] were -7.12% (inactive), 1.06% (inactive) and 9% (inactive), respectively. Also, the superoxide response (% of plate) in [8] was 101% (inactive). In addition, the aptamer binding inhibition in [9] was 1% (inactive). Moreover, the figures for the response in [10] and in [12] were -15.7% (inactive) and 3.35% (inactive), respectively. Further, the binding (% of control) in [13] was 98.3% (inactive). The efflux inhibition (fraction of control) in experiment [14] is 0.27 (inactive). The differentiation response in [16] is 2.46% (inactive).
